FLuc counter: counter-screen for miR-21 project: firefly luciferase inhibitors or activators; P08659; purified FLuc, Km substrates, luminescence inhibition; Potency, µM (top dose mostly 57.5 µM), without a hit: at the top dose activity change, negative = inhibition, usual class: inhibitors; actives 6.9% (n = 360,000); AID 588342;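 also: plate controls were vehicle for no effect and reference inhibitor for full effect; nearly all actives have a fitted effect of over 55% in size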
Target sequence (P08659 whole entry, looked up): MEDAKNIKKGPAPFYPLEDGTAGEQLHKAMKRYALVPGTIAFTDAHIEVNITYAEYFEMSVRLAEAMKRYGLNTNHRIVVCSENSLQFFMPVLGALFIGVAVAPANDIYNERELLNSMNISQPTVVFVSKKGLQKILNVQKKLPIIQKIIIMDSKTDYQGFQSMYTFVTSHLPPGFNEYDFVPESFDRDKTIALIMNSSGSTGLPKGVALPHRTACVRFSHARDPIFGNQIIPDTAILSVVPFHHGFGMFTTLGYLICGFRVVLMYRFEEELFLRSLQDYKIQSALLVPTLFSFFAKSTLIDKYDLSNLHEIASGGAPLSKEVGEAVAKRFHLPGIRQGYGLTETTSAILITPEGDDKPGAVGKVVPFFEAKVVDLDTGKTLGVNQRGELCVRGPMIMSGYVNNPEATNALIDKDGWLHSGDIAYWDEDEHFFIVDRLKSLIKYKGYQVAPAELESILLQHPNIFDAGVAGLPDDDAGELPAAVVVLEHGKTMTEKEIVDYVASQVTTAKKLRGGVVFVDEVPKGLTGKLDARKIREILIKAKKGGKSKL
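Purified P. pyralis luciferase (10nM final) with 10uM D-luciferin and 10uM ATP (Km levels) in 50mM Tris acetate pH 7.5, 10mM Mg acetate, 0.01% Tween-20, 0.05% BSA; qHTS 6-point titration, ~60 µM downward; luminescence read.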
KinaseGlo FLuc: counter-screen: inhibitors of Kinase-Glo firefly luciferase | Q27757 | Kinase-Glo luciferase, ATP luminescence, 8 min | Potency, µM (highest dose often 38.3 µM), without a hit: top-dose activity change, negative = inhibition, hits mostly inhibitors | actives 0.28% (n = 200,000); also: % is scaled to controls: 0 for no effect and ±100 for the full control effect; nearly all actives have a fitted effect of over 60% in size
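Luminescence was the read-out, taken after 8-minute incubation at ambient temperature. Luciferase turned over luciferin with 10 uM ATP in imidazole pH 7.2 buffer containing KCl, MgCl2, Tween 20 and BSA.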
Rab9 prom act: activators of Rab9 promoter | Huh7 Rab9 promoter-luciferase reporter, luminescence, 24 h | Potency, µM (highest dose often 9.22 µM), for inactives: top-dose activation, negative = inhibition, actives largely listed as activators | actives 2.8% (n = 320,000); also: % of control where 0% means no effect; nearly all actives have a fitted effect of over 60% in size
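Luminescence read-out: Huh7 cells stably expressing Rab9-luciferase, treated 24 h with compound at 37 °C, then lysed with luciferase reagent for 10 min at ambient before reading.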
SMN2 splice enh: SMN2 splice variant enhancement | HEK293 SMN2-luciferase splicing reporter, luminescence, 30-36 h | actives 2.8% (n = 210,000) | Potency, µM (titrated, usually from 46.1 µM), without a hit: at the highest dose activity change, positive = activation, most hits filed as activators; also: % of control where 0% means no effect; nearly all actives have a fitted effect of over 55% in size
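qHTS luciferase splicing reporter: luminescence rises when SMN2 exon 7 is included in transfected HEK293 cells. Compound exposure lasted 30-36 h at 37C, with 4.5 mM final sodium butyrate as control, followed by a ONE-Glo read.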
ELG1 genotox: induces genotoxicity in HEK293T cells with luciferase-tagged ELG1. HEK293T ELG1-luciferase reporter, luminescence, 16 h. Potency, µM (titrated, usually from 46 µM), for the others: top-dose activity change, positive = activation, most hits filed as activators. actives 1.3% (n = 330,000). AID 504466; also: % of control where 0% means no effect; nearly all actives have a fitted effect of over 60% in size
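Quantitative HTS format in 1536-well plates. HEK293T ELG1-luciferase reporter cells receive test compound and are incubated 16 hr at 37 °C, 5% CO2; ONE-Glo added, 30 min room temperature, then luminescence read.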
NPC1 prom act: activates the NPC1 promoter. Huh7 NPC1 promoter luciferase reporter, 24 h. Potency, µM (highest dose often 9.22 µM), for the others: top-dose activation, actives largely listed as activators. actives 2.4% (n = 320,000); also: % of control where 0% means no effect; nearly all actives have a fitted effect of over 60% in size
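Luminescence from an NPC1 promoter-driven luciferase reporter in stably transfected Huh7 cells was measured after 24 h compound treatment at 37 °C, followed by 10 min ambient incubation with luciferase detection reagent.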
* = called active by the depositor; u = inconclusive; x = no result shown; [ ] = another dose, or the depositor's remark. Most compounds without a hit are left out; they make up all but 7.4% or so of the library. Calls follow the shape of the dose curve; as a rule, active = well fitted curve in the direction sought with a large enough effect; inconclusive = small, poorly fitted or top-dose-only effect, or another doubt; inactive = no such curve, though single readings can be large; an effect the other way counts as inactive or inconclusive. Potency is read from the fitted curve at half-maximal effect.

SMILES | FLuc counter | KinaseGlo FLuc | Rab9 prom act | SMN2 splice enh | ELG1 genotox | NPC1 prom act
C=CCNC(=S)NNC(=O)c1cc(C)nc2ccccc12 | -17.8% | 12.2% | 3.4% | 1.2% | -2.1% | -2.6%
COc1ccc(NC(=O)N/C=C/c2ccccc2)cc1 | u | -1.9% | 3.55µM* | 15.8µM* | u | 2µM*
O=C(NC1CCCC1)c1cc2cc(Br)ccc2o1 | 10.7µM* | x | 2.82µM* | x | u | 3.16µM*
CCNC(=S)NNC(=O)c1cc(-c2cccc(C)c2)nc2ccccc12 | 0.338µM* | 12.6µM* | u | u | 2.0% | u
c1ccc(-n2ncc3c(NCC4CCCO4)ncnc32)cc1 (configuration not stated) | 16.9µM* | -3.3% | 3.55µM* | -0.9% | 2.3% | 2µM*
CC1(C)CNC(=O)c2sc(NC(=O)c3ccccc3)nc2C1 | u | -3.5% | u | 11.2µM* | 16.3% | u
Cc1ccc[n+](CC(=O)c2ccc(Br)cc2)c1C | -3.8% | x | -0.2% | x | -2.0% | -4.3%
COc1ccc([N+](=O)[O-])cc1C(=O)Nc1ccc(OCC(=O)N2CCOCC2)cc1 | -12.1% | 0.3% | -4.4% | -4.6% | 0.3% | 0.4%
Fc1ccc(-n2nnc(-c3cnc4ccccc4c3)n2)cc1 | 0.135µM* | x | 0.1µM* | x | 0.231µM* | u
CN(c1ccccc1)S(=O)(=O)c1nnc(NC(=O)c2ccco2)s1 | -20.7% | x | 0.9% | x | 0.4% | 0.8%
CC1(C)Cc2c(sc(NC(=O)C(=O)N3CCCC3)c2C#N)CO1 | u | x | 13.4% | x | -5.1% | -5.0%
CCOC(=O)C1CCN(C(=O)c2cc3cc(C)ccc3[nH]2)CC1 | -15.4% | x | 3.16µM* | x | u | 2.82µM*
COc1cc(NC(=O)C2CCN(S(=O)(=O)c3c(C)noc3/C=C/c3ccccc3F)CC2)cc(OC)c1OC | -1.5% | x | x | x | x | x
CC(C)c1cnc2c(c1SCC(=O)Nc1ccc(OC(F)(F)F)cc1)c(=O)n(C)c(=O)n2C | 1.7% | x | x | x | x | x
COC(=O)[C@@]12CCCCN1[C@H](c1ccc(-c3cc(C(C)=O)cs3)cc1)[C@H]1C(=O)N(C)C(=O)[C@H]12 | -0.6% | x | -7.7% | x | -9.1% | -7.9%
Cc1cc(=O)oc(C)c1C(=O)Nc1ccc2ncccc2c1 | -0.7% | -2.5% | 2.4% | 7.4% | -2.9% | 8.8%
COc1ccc(NC(=O)c2cnn(-c3ccccc3)c2C)cc1 | 3.79µM* | x | 0.398µM* | x | u | 2.51µM*
O=C(COc1ccc(Br)cc1)Nc1ccc(-c2nnc(-c3ccco3)o2)cc1 | 0.7% | -1.4% | 2.24µM* | 8.91µM* | 13.4% | 3.98µM*
COc1cccc(/C=C/C(=O)c2cccc([N+](=O)[O-])c2)c1OC | 10.7µM* | -2.3% | -7.2% | -1.8% | u | 8.6%
O=C(c1cc(-c2ccc(F)cc2)on1)N1CCCc2ccccc21 | 10.7µM* | 0.0% | u | u | u | 22.1%
CN(C)S(=O)(=O)c1cccc2c1C(=O)c1ccccc1C2=O | 3.7% | -7.3% | -0.8% | -53.2% | -0.7% | -4.3%
COC(=O)c1sc2nc(C)cc(C)c2c1N | u | -2.9% | 16.5% | x | 7.4% | -0.2%
COC(=O)c1cc(C)nc(Sc2ccccc2N)n1 | 12µM* | x | 8.4% | x | -4.1% | -2.2%
O=C(CN1C(=O)NC2(CCCCC2)C1=O)N1CCN(S(=O)(=O)c2ccc(F)c(F)c2F)CC1 | -1.3% | x | -1.5% | x | 2.7% | 3.2%
Cn1cccc1C(=O)OCC(=O)Nc1ccc2c(c1)OCCO2 | x | x | x | x | 1.03µM* | x
SMILES | FLuc counter | KinaseGlo FLuc | Rab9 prom act | SMN2 splice enh | ELG1 genotox | NPC1 prom act
CCCN(C(=O)c1ccco1)c1nnc(-c2cccc(C)c2)s1 | 16.9µM* | -1.2% | u | x | 8.1% | 17.3%
CC(=O)Nc1ccc(NC(=O)c2cc3c(=O)n(Cc4cccnc4)ccc3nc2C)cc1 | 2.6% | x | x | x | x | x
CC(C)C(=O)NC(c1ccco1)c1ccc2cccnc2c1O (configuration not stated) | -1.7% | 4.6% | -28.7% | -99.8% | -27.0% | -31.0%
CCOC(=O)c1ccccc1NC(=O)/C=C/C(=O)O | 12.5% | -1.4% | -0.7% | 2.3%[1.84 µM] | -1.1% | -3.9%
O=C(O)c1cc(-c2cc(C(=O)O)c3ccccc3n2)nc2ccccc12 | u | x | -2.0% | x | -1.3% | 0.1%
Cc1ccc(C)c(Cn2c3ccccc3c3cnn(CC(=O)NC(C)c4ccccc4)c(=O)c32)c1 (configuration not stated) | -6.1% | x | x | 5.9% | x | x
CCOc1ccc(N=Nc2c(C)noc2C)cc1 | u | -0.4% | -0.9% | 15.7% | 8.3% | 2.4%
O=C(NC(=S)Nc1cc(Cl)ccc1N1CCOCC1)c1ccc(-c2cccc(Cl)c2)o1 | 0.4% | 4.3% | -10.9% | 1.4% | 3.2% | -7.1%
COC(=O)c1c(C)[nH]c(C(=O)CC#N)c1C | -7.0% | -3.3% | 4.1% | u | 7.4% | -2.3%
Cc1ccc(C2CC(=O)Oc3ccc(O)cc32)cc1 (configuration not stated) | x | 1.1%[39.9 µM] | x | x | x | x
COc1cccc(/C=C/C(=O)c2cccc([N+](=O)[O-])c2)c1 | 8.49µM* | -2.5% | -2.0% | -3.1% | u | -8.9%
CCCn1nc(C(=O)NNC(=O)CCCOc2ccc(C)cc2)c2ccccc2c1=O | 4.7% | x | 0.2% | x | -9.1% | -0.6%
CCCCOC(=O)Sc1nc2ccccc2o1 | 15.1µM* | 1.0% | -11.5% | 12.7% | -7.0% | -1.9%
O=C(CCCOc1ccccc1)N1CCc2ccccc2C1 | 23.9µM* | 0.1% | 23.3% | 12.6µM* | 20.6µM* | 29.2%
CCN(C(=O)c1ccco1)c1nnc(-c2ccc(OC)cc2)s1 | 0.953µM* | -22.0% | 1.78µM* | 12.6µM* | u | u
O=C(/C=C/N1CCOCC1)c1ccc(-c2ccccc2)cc1 | 10.7µM* | -3.6% | 3.16µM* | u | 17.0% | 1.78µM*
O=C(NC(=S)Nc1ccccc1Cl)c1ccco1 | 9.53µM* | x | u | x | 4.1% | u
C[C@H](NC(=O)[C@@H]1CSC2c3ccccc3C(=O)N21)C(=O)NCc1c(F)cccc1Cl (some centres not stated) | -4.7% | x | -8.6% | x | -4.2% | -1.7%
COc1ccc(/C=C/C(=O)Nc2cc(C)nn2-c2nc3ccccc3[nH]2)cc1 | 1.69µM* | -4.2% | u | 11.2µM* | 7.4% | 3.98µM*
CC(C)c1nnc(NC(=O)Cc2cccs2)s1 | 2.0% | -3.6% | 0.7% | -11.8% | 3.6% | -1.1%
COc1cc(OC)cc(C(=O)Nn2cc(C(=O)Nc3c(F)cccc3F)c3ccccc3c2=O)c1 | -0.1% | -2.2% | -1.4% | -24.0% | -6.7% | -1.9%
Cc1cc(NC(=O)c2ccccc2)ncc1NC(=O)c1ccco1 | 10.7µM* | 2.24µM* | 1.41µM* | 8.91µM* | 1.64µM* | 2µM*
Cc1ccc2nc(-c3cccc(N)c3)[nH]c2c1 | 0.953µM* | 10µM* | 1.58µM* | 2.24µM* | u | 0.794µM*
COCc1c(C(=O)OCC(=O)N2CCCC2=O)oc2ccccc12 | -0.4% | x | -5.9% | x | -2.5% | -1.7%
O=C(N/N=C/c1cccc(OC(=O)N2CCOCC2)c1)c1cccs1 | 9.53µM* | -3.0% | 19.0% | 4.7% | 3.2% | 17.5%
